Experimental data from PubChem BioAssay AID1159580 (chemical genetic matrix, 2015).
Screen size: about 5,500 compounds; about 2,000 (36%) were called active. Roughly 18% stayed inconclusive and do not appear here. No stated cut-off is given here; in the data, active means normalized growth mostly below about 0.91 (no sharp cut-off); inconclusive means no clear call, values can overlap the other calls; inactive means mostly above about 0.92. Some of the results follow.

Test: chemical genetic growth profiling, strain panel (AID 1159580);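 further: tested at 20 µM; growth read once vehicle control cultures reached saturation at 30 °C; 1 = growth at the plate median or of vehicle wells; lower values mean less growth of the strain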
Conditions: growth OD

Measured: normalized growth

CCC1OC(=O)[C@H](C)C(=O)[C@H](C)[C@@H](OC2O[C@H](C)C[C@H](N(C)C)[C@H]2O)[C@](C)(OC)C2(CCCn3cnc(-c4cccnc4)c3)C[C@@H](C)C(=O)[C@H](C)[C@H]3N(C2)C(=O)O[C@]13C (some centres undefined)
inactive: S. cerevisiae deletion strains, locus YJR043C, strain POL32, active compounds read low 0.994 | S. cerevisiae deletion strains, locus YJR075W, strain HOC1, active compounds read low 0.99 | S. cerevisiae deletion strains, locus YKL009W, strain mrt4, active compounds read low 1.01 | S. cerevisiae deletion strains, locus YKL068W, active compounds read low 1.01 | S. cerevisiae deletion strains, locus YKL085W, strain MDH1 (second series), active compounds read low 0.998 | S. cerevisiae deletion strains, locus YKL085W, strain MDH1, active compounds read low 0.998 | S. cerevisiae deletion strains, locus YKL160W, strain elf1, active compounds read low 0.994 | S. cerevisiae deletion strains, locus YKL190W, strain CNB1, active compounds read low 1 | S. cerevisiae deletion strains, locus YKR001C, strain vps1, active compounds read low 0.997 | S. cerevisiae deletion strains, locus YKR026C, strain gcn3, active compounds read low 0.989 | S. cerevisiae deletion strains, locus YKR091W, strain srl3, active compounds read low 0.985 | S. cerevisiae deletion strains, locus YLL001W, strain dnm1, active compounds read low 0.984 | S. cerevisiae deletion strains, locus YLL026W, active compounds read low 0.988 | S. cerevisiae deletion strains, locus YLL041C, strain sdh2, active compounds read low 0.977 | S. cerevisiae deletion strains, locus YLR027C, strain aat2, active compounds read low 0.99 | S. cerevisiae deletion strains, locus YLR039C, strain RIC1, active compounds read low 1.02 | S. cerevisiae deletion strains, locus YLR058C, strain SHM2, active compounds read low 1 | S. cerevisiae deletion strains, locus YLR102C, strain apc9, active compounds read low 0.997 | S. cerevisiae deletion strains, locus YLR221C, strain rsa3, active compounds read low 0.973 | S. cerevisiae deletion strains, locus YLR258W, strain gsy2, active compounds read low 0.983 | S. cerevisiae deletion strains, locus YLR262C, strain YPT6 (second series), active compounds read low 0.978 | S. cerevisiae deletion strains, locus YLR262C, strain YPT6, active compounds read low 1.04 | S. cerevisiae deletion strains, locus YLR268W, strain sec22, active compounds read low 0.98 | S. cerevisiae deletion strains, locus YLR320W, strain mms22, active compounds read low 0.975 | S. cerevisiae deletion strains, locus YLR330W, strain CHS5, active compounds read low 1 | S. cerevisiae deletion strains, locus YLR342W, strain FKS1 (second series), active compounds read low 0.999 | S. cerevisiae deletion strains, locus YLR342W, strain FKS1, active compounds read low 1.01 | S. cerevisiae deletion strains, locus YLR357W, strain rsc2, active compounds read low 0.935 | S. cerevisiae deletion strains, locus YLR370C, strain arc18, active compounds read low 0.985 | S. cerevisiae deletion strains, locus YLR371W, strain rom2, active compounds read low 1.01 | S. cerevisiae deletion strains, locus YLR384C, strain iki3, active compounds read low 0.995 | S. cerevisiae deletion strains, locus YLR418C, strain cdc73, active compounds read low 0.979 | S. cerevisiae deletion strains, locus YML016C, strain PPZ1, active compounds read low 1.01 | S. cerevisiae deletion strains, locus YML032C, strain rad52, active compounds read low 1.01 | S. cerevisiae deletion strains, locus YML120C, strain ndi1, active compounds read low 0.966 | S. cerevisiae deletion strains, locus YML124C, strain tub3, active compounds read low 1.01 | S. cerevisiae deletion strains, locus YMR058W, strain fet3, active compounds read low 0.974 | S. cerevisiae deletion strains, locus YMR078C, strain ctf18, active compounds read low 1.01 | S. cerevisiae deletion strains, locus YMR125W, strain sto1, active compounds read low 1.01 | S. cerevisiae deletion strains, locus YMR129W, active compounds read low 0.974 | S. cerevisiae deletion strains, locus YMR205C, strain PFK2, active compounds read low 0.996 | S. cerevisiae deletion strains, locus YMR223W, strain ubp8, active compounds read low 1 | S. cerevisiae deletion strains, locus YMR231W, strain pep5, active compounds read low 0.98 | S. cerevisiae deletion strains, locus YMR263W, strain SAP30, active compounds read low 1 | S. cerevisiae deletion strains, locus YMR307W, strain GAS1, active compounds read low 0.93 | S. cerevisiae deletion strains, locus YNL067W, strain RPL9B, active compounds read low 1.01 | S. cerevisiae deletion strains, locus YNL071W, strain lat1, active compounds read low 0.99 | S. cerevisiae deletion strains, locus YNL128W, strain TEP1, active compounds read low 1.01 | S. cerevisiae deletion strains, locus YNL153C, strain GIM3, active compounds read low 1.01 | S. cerevisiae deletion strains, locus YNL209W, strain ssb2, active compounds read low 0.986 | S. cerevisiae deletion strains, locus YNL233W, strain BNI4, active compounds read low 1.01 | S. cerevisiae deletion strains, locus YNL248C, strain rpa49, active compounds read low 0.946 | S. cerevisiae deletion strains, locus YNL250W, strain rad50, active compounds read low 0.992 | S. cerevisiae deletion strains, locus YNL271C, strain bni1, active compounds read low 0.997 | S. cerevisiae deletion strains, locus YNL298W, strain CLA4, active compounds read low 0.995 | S. cerevisiae deletion strains, locus YNL307C, strain MCK1, active compounds read low 1.01 | S. cerevisiae deletion strains, locus YNL322C, strain KRE1 (second series), active compounds read low 0.968 | S. cerevisiae deletion strains, locus YNL322C, strain KRE1, active compounds read low 1 | S. cerevisiae deletion strains, locus YNR049C, strain mso1, active compounds read low 0.958 | S. cerevisiae deletion strains, locus YNR052C, strain pop2, active compounds read low 1.01 | S. cerevisiae deletion strains, locus YOL006C, strain TOP1, active compounds read low 1 | S. cerevisiae deletion strains, locus YOL012C, strain htz1 1.16 | S. cerevisiae deletion strains, locus YOL147C, strain pex11, active compounds read low 1 | S. cerevisiae deletion strains, locus YOR001W, strain rrp6, active compounds read low 1 | S. cerevisiae deletion strains, locus YOR061W, strain CKA2, active compounds read low 1.01 | S. cerevisiae deletion strains, locus YOR069W, strain VPS5, active compounds read low 1.01 | S. cerevisiae deletion strains, locus YOR070C, strain gyp1, active compounds read low 0.984 | S. cerevisiae deletion strains, locus YOR080W, strain dia2, active compounds read low 0.968 | S. cerevisiae deletion strains, locus YOR083W, strain WHI5, active compounds read low 1.01 | S. cerevisiae deletion strains, locus YOR106W, strain vam3, active compounds read low 0.994 | S. cerevisiae deletion strains, locus YOR136W, strain idh2, active compounds read low 1.01 | S. cerevisiae deletion strains, locus YOR144C, strain elg1, active compounds read low 1 | S. cerevisiae deletion strains, locus YOR184W, strain ser1, active compounds read low 0.996 | S. cerevisiae deletion strains, locus YOR265W, strain rbl2, active compounds read low 0.996 | S. cerevisiae deletion strains, locus YOR270C, strain vph1, active compounds read low 0.963 | S. cerevisiae deletion strains, locus YOR290C, strain snf2, active compounds read low 0.963 | S. cerevisiae deletion strains, locus YOR316C, strain cot1, active compounds read low 0.998 | S. cerevisiae deletion strains, locus YPL051W, strain arl3, active compounds read low 1 | S. cerevisiae deletion strains, locus YPL055C, strain LGE1, active compounds read low 1.02 | S. cerevisiae deletion strains, locus YPL078C, strain atp4, active compounds read low 0.984 | S. cerevisiae deletion strains, locus YPL106C, strain sse1, active compounds read low 0.943 | S. cerevisiae deletion strains, locus YPL240C, strain hsp82, active compounds read low 0.986 | S. cerevisiae deletion strains, locus YPL241C, strain CIN2, active compounds read low 1 | S. cerevisiae deletion strains, locus YPR119W, strain clb2, active compounds read low 1 | S. cerevisiae deletion strains, locus YPR141C, strain kar3, active compounds read low 1 | S. cerevisiae deletion strains, locus YPR163C, strain tif3, active compounds read low 1.01 | S. cerevisiae deletion strains, locus YPR167C, strain met16, active compounds read low 1 | S. cerevisiae deletion strains, strain wtn01, active compounds read low 0.977 | S. cerevisiae strains, strain wild type, active compounds read low 0.999
